Molecules are shown by their SMILES. Records with an inconclusive call do not appear. A number with no mark means an inactive call. Active and inactive are the calls of the source. Unless noted, the call rests on the fitted dose curve; in most records, active means well fitted curve in the direction sought with a large enough effect in the repeat runs; inconclusive means weak or mixed curves; inactive means no such curve, though single readings can be large; an effect the other way counts as inactive or inconclusive.

Assay [1] in a line: qHTS assay to identify small molecule agonists of the vitamin D receptor (VDR) signaling pathway - cell viability counter screen (AID 743224). Further: nearly all actives have a fitted effect of over 50% in size. Further: potency means the concentration at half of the fitted maximal effect. The essentials: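 VDR-bla cell line, quantitative HTS format; 16 h compound incubation (37C, 5% CO2); ATP-based CellTiter-Glo luminescence measured in the reporter assay wells.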
Assay [2] can be described thus: qHTS assay to identify small molecule agonists of the NFkB signaling pathway - cell viability counter screen (AID 1159515; calls by dose curve; further: on the % scale 0 is the no-effect control and ±100 the full control effect; nearly all actives have a fitted effect of over 55% in size). In a few lines: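 Viability in NFkB-bla ME-180 cells was measured by CellTiter-Glo luminescence, 30 min room temperature, in wells already treated 5 hr with compounds and read for reporter FRET.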
Assay [3] in a line: qHTS assay to identify small molecule agonists of the endoplasmic reticulum stress response signaling pathway (AID 1159516; active means well fitted activation curve with a large enough effect in the signal ratio in the repeat runs, not every such curve was filed as active; the % refers to the signal ratio; further: on the % scale 0 is the no-effect control and ±100 the full control effect). In a few lines: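 ER stress element reporter (bla) in HeLa. 1,500 cells/well, overnight attachment; 5 hr compound; 2 hr RT substrate; dual-emission fluorescence.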
Assay [4] is described as follows: qHTS assay to identify small molecule antagonists of the retinoid-related orphan receptor gamma (ROR-gamma) signaling pathway - cell viability counter screen (AID 1159520). Further: on the % scale 0 is the no-effect control and ±100 the full control effect; nearly all actives have a fitted effect of over 50% in size. The essentials:
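Cytotoxicity was read from cellular ATP (CellTiter-Glo luminescence) after 16 hr at 37 C with 1 uM doxycycline induction. The inducer was added 2 hr after compound transfer to Tet-on ROR gamma CHO cells.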

Assay [5] concerns the target Nuclear receptor ROR-gamma (Homo sapiens) (UniProt P51449). The assay is described as follows: qHTS assay to identify small molecule antagonists of the retinoid-related orphan receptor gamma (ROR-gamma) signaling pathway (AID 1159521;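 further: CHO cells with doxycycline inducible ROR-gamma driving an RORE luciferase reporter; top concentration of the series differs between compounds; on the % scale 0 is the no-effect control and ±100 the full control effect; nearly all actives have a fitted effect of over 50% in size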). In a few lines:
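Tet-on ROR-gamma CHO cells with ROR response element-luciferase reporter; compounds added 2 hr before 1 uM doxycycline induction, then 16 hr at 37 C. Antagonism scored as decreased ONE-Glo luminescence.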

A short description of assay [6]: qHTS assay to identify small molecule agonists of the AP-1 signaling pathway - cell viability counter screen (AID 1159525; calls by dose curve; further: nearly all actives have a fitted effect of over 55% in size). In a few lines:
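Luminescent ATP readout (Cell Titer Glo, 30 min RT), normalised to DMSO and tetra n-octyl ammonium bromide controls. Cells were ME-180 AP-1-bla in 0.5% dialyzed FBS Opti-MEM, with a 5 h, 37 °C compound exposure.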

Assay [7] can be described thus: qHTS assay to identify small molecule agonists of the AP-1 signaling pathway (AID 1159526; calls by dose curve; further: on the % scale 0 is the no-effect control and ±100 the full control effect).
Assay [8] concerns the target Retinoic acid receptor RXR-alpha (Homo sapiens) (UniProt P19793). The assay is described as follows: qHTS assay to identify small molecule agonists of the RXR signaling pathway (AID 1159527; calls by dose curve; further: nearly all actives have a fitted effect of over 35% in size; further: potency means the concentration at half of the fitted maximal effect). The essentials: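 GeneBLAzer RXR-alpha-UAS-bla HEK 293T cells in 2% charcoal-stripped FBS medium were exposed to compounds for 16 hr at 37 C in agonist mode. Beta-lactamase reporter read as 460/530 nm FRET ratio after 2 hr substrate loading.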

A short description of assay [9]: qHTS assay to identify small molecule agonists of the RXR signaling pathway - cell viability counter screen (AID 1159529). Further: nearly all actives have a fitted effect of over 50% in size. Further: potency means the concentration at half of the fitted maximal effect. In a few lines: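 RXR-alpha-UAS-bla HEK 293T cells in medium with 2% charcoal-stripped FBS were pre-incubated 5 hr, then compound-treated 16 hr at 37 C. Viability was read by CellTiter-Glo luminescence in the same wells as the beta-lactamase assay, with tetraoctyl ammonium bromide as positive control.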

Assay [10] in a line: qHTS assay to identify small molecule antagonists of the retinoid acid receptor (RAR) signaling pathway - cell viability counter screen (AID 1159551). Further: on the % scale 0 is the no-effect control and ±100 the full control effect; nearly all actives have a fitted effect of over 35% in size. In a few lines: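 Following overnight attachment, C3RL4 reporter cells received DMSO-dissolved compounds and then retinol (1 uM final). Six hours later at 37 C, ATP content was measured by CellTiter-Glo luminescence.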
Assay [11] is described as follows: qHTS assay to identify small molecule antagonists of the vitamin D receptor (VDR) signaling pathway - cell viability counter screen (AID 743225). Further: nearly all actives have a fitted effect of over 50% in size. Further: potency means the concentration at half of the fitted maximal effect. The essentials:
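VDR-UAS-bla HEK 293T cells were plated and incubated 4 h at 37C, then dosed with compound plus 3 nM (final) 1-alpha,25-dihydroxyvitamin D3 for 16 h. After the 2 h beta-lactamase read, viability in the same wells was read as CellTiter-Glo luminescence after 30 min at room temperature.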

Assay [12] in a line: qHTS assay to identify small molecule agonists of the endoplasmic reticulum stress response signaling pathway - cell viability counter screen (AID 1159517; calls by dose curve). The essentials: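 HeLa cells carrying an ESRE-driven beta-lactamase reporter receive compound for 5 hr at 37 C. Cell viability is then gauged with CellTiter-Glo by luminescence, 30 min at room temperature.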
Assay [13] is described as follows: qHTS assay to identify small molecule antagonists of the retinoic acid receptor (RAR) signaling pathway (AID 1159552). In a few lines:
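Retinol signaling pathway inhibitors screened in C3RL4 RARE-luciferase reporter cells seeded overnight at 37 C, then compounds added with 1 uM (final) retinol as pathway substrate. After 6 hr at 37 C, luciferase luminescence read after 30 min at room temperature.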

Assay [14] is described as follows: qHTS assay to identify small molecule agonists of the retinoic acid receptor (RAR) signaling pathway (AID 1159553). Further: on the % scale 0 is the no-effect control and ±100 the full control effect. The conditions noted are these: C3RL4 RARE luciferase reporter, agonist, 6 h; activation: at 73.3 µM (top of the series) unless noted. The essentials:
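Cell line C3RL4, RARE luciferase reporter. Treatment: compounds in DMSO, 6 hr, 37 C, 5% CO2, after overnight plating. Detection: luminescence, 30 min RT after reagent.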

A short description of assay [15]: qHTS assay to identify small molecule antagonists of the estrogen related receptor (ERR) signaling pathway - cell viability counter screen (AID 1224818). Further: on the % scale 0 is the no-effect control and ±100 the full control effect. The essentials:
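Here, ERR cells are plated at 2,000 cells per well, allowed 6 h to attach, and treated with compounds in DMSO for 17.5 h at 37 C. CellTiter-Fluor is then added and fluorescence read after 30 min.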

A short description of assay [16]: qHTS assay to identify small molecule antagonists of the estrogen related receptor signaling pathway with the pleiotropic PPARgamma coactivator (PGC) cell viability counter screen (AID 1224822; further: on the % scale 0 is the no-effect control and ±100 the full control effect). In a few lines: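 qHTS format, DMSO compound stocks pin-transferred onto PGC/ERR cells 6 h after plating; 17.5 h exposure at 37 C, then CellTiter-Fluor fluorescence.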

Chain of Retinoic acid receptor RXR-alpha (Homo sapiens) (P19793 whole entry, looked up): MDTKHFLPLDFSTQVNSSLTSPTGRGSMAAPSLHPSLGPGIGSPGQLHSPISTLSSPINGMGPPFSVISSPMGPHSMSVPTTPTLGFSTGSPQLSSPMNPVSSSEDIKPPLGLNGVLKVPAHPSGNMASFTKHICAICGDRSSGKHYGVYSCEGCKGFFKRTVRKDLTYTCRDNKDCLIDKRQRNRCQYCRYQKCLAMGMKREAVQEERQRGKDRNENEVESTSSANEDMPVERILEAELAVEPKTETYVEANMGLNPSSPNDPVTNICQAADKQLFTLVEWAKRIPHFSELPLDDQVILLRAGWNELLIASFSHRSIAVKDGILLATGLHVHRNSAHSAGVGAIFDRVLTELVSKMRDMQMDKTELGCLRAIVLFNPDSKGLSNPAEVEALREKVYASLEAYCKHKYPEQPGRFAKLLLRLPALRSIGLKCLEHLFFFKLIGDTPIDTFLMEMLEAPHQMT

For the compound `CCCCCCCC`, the Potency result in assay [1], in assay [2], in assay [3], in [4], in [5] and in [6] was “inactive” each time. Moreover, the Potency result in assay [7], in assay [8], in assay [9] and in [10] was “inactive” each time.
For the compound `CCCCCCCCCCCCOCCOCCOCCOCCOCCOCCOCCOCCOCCO`, the Potency in assay [1] was 29.8 µM (active); in [11], 10.7 µM (active); in [9] it was 16.9 µM (active). Further, the Potency result in assay [2], in [3] and in assay [12] was “inactive” throughout.
In the case of `CCCCCc1ccc(Cl)cc1`, the Potency entry in assay [1], in [11], in assay [2], in [3], in assay [4] and in [5] was “inactive” throughout. For the same compound, the Potency result in assay [6], in assay [7], in assay [8], in assay [9], in [10] and in assay [13] was “inactive” each time. Also, in [14], the Potency result was “inactive”.
Turning to `Cc1ccc(N/N=c2\c(=O)cc/c(=N\Nc3ccc(S(=O)(=O)O)cc3)c2=O)c(C)c1`, the Potency result in assay [1], in [11], in assay [2], in [3], in assay [4] and in [5] was “inactive” throughout. In addition, the Potency result in assay [6], in assay [7], in [8], in [9], in assay [10] and in assay [14] was “inactive” throughout.
Consider `CCC(=O)C(=O)CC`, for which the Potency result in assay [1], in [2], in [3], in assay [4], in assay [5] and in [6] was “inactive” in each case. In addition, the Potency result in assay [7], in assay [8], in [9], in assay [10], in [13] and in assay [14] was “inactive” throughout.
Regarding `CCC(CC)C(C)CCOC(C)=O` (centres undefined), the Potency entry in assay [1], in assay [11], in assay [2], in [3], in [4] and in [5] was “inactive” in each case. The Potency entry in [6], in assay [7], in [8], in assay [9], in assay [10] and in assay [14] was “inactive” each time.
For the compound `CC(CO)Oc1ccccc1` (centres undefined), the Potency result in assay [1], in assay [2], in assay [3], in [4], in assay [5] and in assay [6] was “inactive” in each case. For the same compound, the Potency entry in assay [7], in assay [8], in assay [9], in assay [10], in assay [13] and in [14] was “inactive” in each case.
As to `Cc1nc2n(c(=O)c1CCN1CCC(c3noc4cc(F)ccc34)CC1)CCCC2`, the Potency result in assay [1], in [2], in assay [3], in assay [4], in assay [5] and in assay [6] was “inactive” in each case. In addition, the Potency result in [7], in [8], in [10], in assay [13] and in [14] was “inactive” in each case.
In the case of `O=C(Oc1ccccc1)Oc1ccccc1`, the Potency entry in assay [1], in assay [11], in assay [2], in assay [3], in assay [4] and in assay [5] was “inactive” each time. Further, the Potency entry in [6], in [7], in assay [10], in assay [13] and in [14] was “inactive” each time.
Turning to `O=[N+]([O-])c1cccc(C(F)(F)F)c1`, the Potency entry in [1], in assay [11], in assay [2], in [3], in assay [4] and in [5] was “inactive” each time. The Potency result in assay [6], in assay [7], in assay [8], in [9] and in assay [10] was “inactive” in each case.
For `Cc1c(F)c(N2CCNC(C)C2)cc2c1c(=O)c(C(=O)O)cn2C1CC1` (centres undefined), the Potency result in assay [11], in [2], in assay [3], in assay [4], in assay [5] and in assay [6] was “inactive” each time. Further, the Potency result in assay [7], in assay [9], in [10], in assay [13] and in assay [14] was “inactive” each time.
For `Cc1cccc(C)c1NC(=O)c1ccc(N)cc1`, the Potency result in assay [2], in [3], in assay [4], in assay [5], in assay [6] and in [7] was “inactive” throughout. In addition, the Potency entry in [8] and in [10] was “inactive” in each case.
Take `CCCCOC(=O)CO`: the Potency result in assay [1], in [11], in assay [2], in assay [3], in [4] and in assay [5] was “inactive” in each case. In addition, the Potency result in assay [6], in assay [7], in assay [8] and in assay [10] was “inactive” each time.
Consider `CC(C)Cn1cnc2c(N)nc3ccccc3c21`, for which the Potency entry in [1], in assay [11], in assay [2], in assay [3] and in [14] was “inactive” throughout. Moreover, the activity, negative = cytotoxicity in assay [4] is -2.84% [at 19 µM]. Further, the activity change, negative = inhibition in assay [5] was 5.43% [at 19 µM]. Moreover, the viability change, negative = cytotoxic in assay [6] was 9.4% [at 15.8 µM]. The activation in assay [8] was 13.7% [at 15.8 µM]. In addition, in assay [10], the activity change, negative = cytotoxicity is -0.222% [at 19 µM].
Turning to `Clc1sc(Cl)c(Cl)c1Cl`, the Potency result in assay [1], in [11], in assay [2], in [3], in assay [4] and in assay [5] was “inactive” each time. Also, the Potency result in assay [6], in [7], in assay [8] and in assay [10] was “inactive” in each case.
Turning to `CN(C)Cc1cc(C(C)(C)C)c(O)c(C(C)(C)C)c1`, the Potency entry in assay [1], in [2], in assay [3], in assay [4], in [5] and in [6] was “inactive” each time. For the same compound, the Potency result in [7], in assay [10], in assay [13] and in assay [14] was “inactive” in each case. In assay [8], the Potency is 11 µM (active).
Turning to `c1ccsc1`, the Potency result in assay [1], in assay [11], in assay [2], in assay [3], in assay [4] and in [5] was “inactive” each time. In addition, the Potency result in [6], in assay [7], in assay [9] and in [10] was “inactive” throughout.
As to `OCC(F)(F)F`, the Potency result in assay [1], in [2], in assay [3], in assay [4], in assay [5] and in [6] was “inactive” in each case. For the same compound, the Potency entry in assay [8], in [9] and in [10] was “inactive” throughout.
In the case of `O=C1CCc2cc(OCCCCc3nnnn3C3CCCCC3)ccc2N1`, the Potency entry in [1], in assay [11], in assay [2], in assay [3], in [4] and in assay [5] was “inactive” throughout. For the same compound, the Potency entry in assay [6], in assay [7], in [9], in assay [10] and in assay [16] was “inactive” throughout. Besides, the compound was classed as inactive in assay [15].
On to `C=CCn1c(=O)n(CC=C)c(=O)n(CC=C)c1=O`, for which the Potency entry in assay [1], in assay [11], in [2], in assay [3], in [4] and in [5] was “inactive” throughout. Further, the Potency entry in [6], in assay [7], in assay [9], in assay [10], in assay [13] and in [14] was “inactive” each time.
In the case of `Nc1ccc(Oc2ccc(Cl)cc2)cc1`, the Potency result in [1], in [11], in [2], in assay [3], in assay [4] and in [5] was “inactive” in each case. Besides, the Potency entry in assay [6], in [7], in [9], in [10] and in assay [13] was “inactive” each time.

(Values after PubChem BioAssay (Tox21).)
